# Measurements from the antibiotic and cytotoxicity screens of Wong et al. (2023).
# Among all 39,000 compounds or so, about 3,300 (8.5%) were called active. The sample as a whole holds a higher share of actives than the screen did.
# Test system: HepG2
# Assay: cytotoxicity call (relative viability < 0.9)
# Details: 10 µM
row,Compound,cytotoxicity call
1,C[C@H]1CCCCO[C@@H](CN(C)Cc2ccncc2)[C@@H](C)CN([C@@H](C)CO)C(=O)c2cc(NC(=O)Cc3ccccc3)ccc2O1,inactive
2,C[C@@H]1CN([C@H](C)CO)C(=O)c2cc(NC(=O)Nc3cccc4ccccc34)ccc2O[C@@H]1CN(C)S(=O)(=O)c1ccc(Cl)cc1,inactive
3,O=C(C[C@@H]1C[C@H]2c3cc(NC(=O)Nc4ccccc4F)ccc3O[C@H]2[C@@H](CO)O1)NCc1ccc(Oc2ccccc2)cc1,inactive
4,COc1ccc(S(=O)(=O)Nc2cccc3c2O[C@H](CN(C)CC2CC2)[C@@H](C)CN([C@H](C)CO)C3=O)cc1,inactive
5,CC(C)NC(=O)N(C)C[C@@H]1Oc2ccc(NC(=O)Cn3cnnn3)cc2C(=O)N([C@H](C)CO)C[C@H]1C,inactive
6,C1CC(N2CCNCC2)C1,inactive
7,Cc1noc(C)c1S(=O)(=O)N(C)C[C@@H]1OCCCC[C@@H](C)Oc2ccc(NC(=O)Nc3ccc(F)cc3)cc2C(=O)N([C@H](C)CO)C[C@@H]1C,inactive
8,C[C@@H]1CN([C@@H](C)CO)C(=O)c2cc(NC(=O)Nc3ccc(F)cc3)ccc2O[C@@H]1CN(C)S(C)(=O)=O,inactive
9,Cc1ccc(S(=O)(=O)N(C)C[C@H]2Oc3ccc(NS(=O)(=O)c4c(C)noc4C)cc3C(=O)N([C@H](C)CO)C[C@@H]2C)cc1,inactive
10,O=C(CCCCCCC(=O)N/N=C/c1cccc(B(O)O)c1)NO,inactive
11,C[C@@H]1CCCCO[C@@H](CN(C)CC2CC2)[C@H](C)CN([C@H](C)CO)C(=O)c2cc(NC(=O)Nc3ccc(F)cc3)ccc2O1,inactive
12,CC(C)(C)C(=O)OCOP(=O)(OCOC(=O)C(C)(C)C)C(C)(Oc1ccc(O)cc1)P(=O)(OCOC(=O)C(C)(C)C)OCOC(=O)C(C)(C)C,active
13,OC[C@H]1CC[C@@H]2O[C@H](CCc3ccc(C#CCc4ccccc4)cc3)[C@@H](n3cc(-c4ccccc4)nn3)C[C@@H]2O1,inactive
14,O=C(C[C@H]1CC[C@@H](NC(=O)c2cnccn2)[C@H](CO)O1)NCc1ccccc1F,inactive
15,C[C@@H]1CCCCO[C@H](CN(C)Cc2ccc(Cl)c(Cl)c2)[C@H](C)CN([C@H](C)CO)C(=O)c2cc(NS(=O)(=O)c3cccs3)ccc2O1,inactive
16,N#CCOc1cccc2ccccc12,inactive
17,CC1C=CC=CC=CC=CC=CC=CC=CC(OC2OC(C)C(O)C(N)C2O)CC(O)C(C(=O)O)C(O)CC(=O)CC(O)CC(O)CC(O)CC(=O)CCCC(=O)CC(=O)OC1C(C)CC(C)C(O)CC(=O)c1ccc(N)cc1 (stereo not given),active
18,CC(C)N1C[C@H](C)[C@@H](CN(C)Cc2ccc(Oc3ccccc3)cc2)Oc2c(NC(=O)c3cccnc3)cccc2C1=O,inactive
19,COc1ccc(S(=O)(=O)Nc2cccc3c2O[C@H](CN(C)C(=O)NC(C)C)[C@H](C)CN([C@@H](C)CO)C3=O)cc1,inactive
20,COc1ccc2c3c([nH]c2c1)[C@@H](CO)N(C[C@]13CCN(CC1)Cc1cc(ccc1F)F)C(=O)Nc1ccc(cc1)F,inactive
21,COc1ccc(S(=O)(=O)N(C)C[C@H]2Oc3ccc(NC(=O)c4ccncc4)cc3CC(=O)N([C@H](C)CO)C[C@H]2C)cc1,inactive
22,C[C@H]1CN([C@@H](C)CO)S(=O)(=O)c2ccc(C#CC3CCCC3)cc2O[C@H]1CN(C)Cc1cncnc1,inactive
23,C[C@H]1CN([C@@H](C)CO)S(=O)(=O)c2ccc(Br)cc2O[C@@H]1CN(C)C(=O)Nc1ccc2c(c1)OCO2,inactive
24,O=C(C[C@H]1CC[C@H](NS(=O)(=O)c2ccccc2)[C@@H](CO)O1)NCc1ccncn1,inactive

row,Compound,cytotoxicity call
1,C[C@@H]1CN([C@H](C)CO)C(=O)CCCn2nncc2CO[C@H]1CN(C)S(=O)(=O)c1cccc(C#N)c1,inactive
2,COc1ccccc1S(=O)(=O)N[C@H]1C=C[C@H](CC(=O)N2CCOCC2)O[C@@H]1CO,inactive
3,C[C@H]1CCCCO[C@@H](CN(C)S(=O)(=O)c2ccc(Cl)cc2)[C@@H](C)CN([C@@H](C)CO)C(=O)c2cc(NC(=O)NC3CCCCC3)ccc2O1,active
4,NCCNc1cccc2ccccc12,inactive
5,C[C@@H]1CCCCO[C@H](CN(C)Cc2ccc3c(c2)OCO3)[C@@H](C)CN([C@@H](C)CO)C(=O)c2cc(NC(=O)C3CCCCC3)ccc2O1,inactive
6,Cn1c(=O)[nH]c(=O)c2[nH]cnc21,inactive
7,C[C@H]1CN([C@@H](C)CO)C(=O)c2cc(C#Cc3ccccc3F)cnc2O[C@@H]1CN(C)S(=O)(=O)c1ccccc1,inactive
8,CS(=O)(=O)CCNCc1ccc(-c2ccc3ncnc(Nc4ccc(OCc5cccc(F)c5)c(Cl)c4)c3c2)o1 [listing 2 of 2 here],active
9,C[C@@H]1CN([C@H](C)CO)C(=O)c2cccc(NC(=O)CCCCCC(=O)Nc3ccccc3N)c2O[C@@H]1CN(C)Cc1ccccc1,inactive
10,CC(C)(CO)c1cc2cc(NC(=O)C3(c4ccc5c(c4)OC(F)(F)O5)CC3)c(F)cc2n1C[C@@H](O)CO,inactive
11,Cc1noc(C)c1NC(=O)N(C)C[C@H]1Oc2ccc(NC(=O)c3ccncc3)cc2C(=O)N([C@H](C)CO)C[C@H]1C,inactive
12,Cc1noc(C)c1S(=O)(=O)N(C)C[C@@H]1OCCCC[C@H](C)Oc2ccc(NC(=O)Nc3ccc(C(F)(F)F)cc3)cc2C(=O)N([C@H](C)CO)C[C@@H]1C,active
13,CC(C)(O)[C@H]1CC[C@@](C)([C@H]2[C@@H](O)C[C@@]3(C)[C@@H]4C[C@H](O[C@@H]5O[C@H](CO)[C@@H](O)[C@H](O)[C@H]5O)[C@H]5C(C)(C)[C@@H](O[C@@H]6OC[C@@H](O)[C@H](O)[C@H]6O)CC[C@@]56C[C@@]46CC[C@]23C)O1,inactive
14,C[C@H](CO)N1C[C@H](C)[C@H](CN(C)Cc2ccc(Cl)c(Cl)c2)OCCCC[C@H](C)Oc2ccc(NC(=O)c3ccccc3)cc2C1=O,inactive
15,Cc1ccc(S(=O)(=O)N(C)C[C@@H]2Oc3ccc(NC(=O)Nc4ccc(C(F)(F)F)cc4)cc3CC(=O)N([C@H](C)CO)C[C@@H]2C)cc1,active
16,COc1ccc(NC(=O)Nc2ccc3c(c2)C(=O)N([C@H](C)CO)C[C@@H](C)[C@H](CN(C)C(=O)C2CCCCC2)OCCCC[C@H](C)O3)cc1,inactive
17,C[C@@H]1CN([C@H](C)CO)C(=O)c2cccc(NC(=O)Nc3ccc(C(F)(F)F)cc3)c2O[C@H]1CN(C)CC1CCCCC1,active
18,C[C@H]1CN([C@@H](C)CO)C(=O)Cc2cc(NC(=O)Nc3ccc4c(c3)OCO4)ccc2O[C@@H]1CN(C)S(C)(=O)=O,inactive
19,N=C(N=C(N)N)NCCc1ccccc1,active
20,COc1ccc(OCc2c(-c3ccccc3)nnn2CC(=O)NS(=O)(=O)c2cccc(C#N)c2)cc1,inactive
21,O=C1CSC(/N=C/c2ccccc2O)=NN1,active
22,C[C@@H]1CN([C@H](C)CO)C(=O)c2cc(NC(=O)NC3CCCCC3)ccc2O[C@@H](C)CCCCO[C@H]1CN(C)Cc1ccc(C(F)(F)F)cc1,inactive
23,C[C@H](CO)N1C[C@H](C)[C@H](CN(C)CC2CC2)Oc2ccc(NS(=O)(=O)c3ccc(F)cc3)cc2C1=O,inactive
24,Cn1cnc(CCNC(=O)C[C@H]2CC[C@H]3[C@@H](COC[C@@H](O)CN3C(=O)Nc3ccc(C(F)(F)F)cc3)O2)c1,inactive

row,Compound,cytotoxicity call
1,COc1ccc2c3c(n(c2c1)C)[C@H](CO)N(C[C@]13CCN(CC1)C(=O)CC1CC1)C(=O)CN1CCOCC1,inactive
2,C[C@@H]1CCCCO[C@H](CN(C)C(=O)C2CCCCC2)[C@@H](C)CN([C@H](C)CO)C(=O)c2cc(NS(=O)(=O)c3ccc(Cl)cc3)ccc2O1,inactive
3,O=C(Nc1ccc(Cl)cc1)Nc1ccc(Cl)c(Cl)c1,active
4,CC(C)CC#Cc1ccc2c(c1)O[C@@H](CN(C)C(=O)C1CCOCC1)[C@@H](C)CN([C@H](C)CO)S2(=O)=O,inactive
5,C[C@@H]1CN([C@H](C)CO)C(=O)c2cc(NS(=O)(=O)c3cccs3)ccc2O[C@@H]1CN(C)C(=O)Nc1cccc2ccccc12,inactive
6,COc1ccc(S(=O)(=O)N(C)C[C@H]2OCCCC[C@@H](C)Oc3ccc(NS(=O)(=O)c4ccc(Cl)cc4)cc3C(=O)N([C@H](C)CO)C[C@H]2C)cc1,active
7,C[C@H]1CN([C@@H](C)CO)C(=O)c2cc(C#CC3CCCCC3)cnc2O[C@@H]1CN(C)C(=O)c1ccncc1,inactive
8,C[C@@H]1CCCCO[C@@H](CN(C)C(=O)NC2CCCCC2)[C@H](C)CN([C@H](C)CO)C(=O)c2cc(NC(=O)CCC(F)(F)F)ccc2O1,inactive
9,CCCCCCCCCCCCCCCCCCOC[C@H](COP(=O)(O)O[C@H]1[C@@H](O)[C@@H](O)[C@@H](O)C[C@@H]1OC)OC,inactive
10,COc1ccc(C(N)=S)cn1,inactive
11,Cc1ccc(S(=O)(=O)N(C)C[C@H]2OCCCC[C@@H](C)Oc3ccc(NC(=O)Nc4ccc(C(F)(F)F)cc4)cc3C(=O)N([C@@H](C)CO)C[C@@H]2C)cc1,active
12,CO[C@@H]1CN(C)C(=O)c2ccc(NC(=O)C3CC3)cc2OC[C@@H](C)N(C(=O)C2CCOCC2)C[C@@H]1C,inactive
13,Cc1ccc(S(=O)(=O)N(C)C[C@H]2OCCCC[C@H](C)Oc3ccc(NC(=O)Nc4cccc5ccccc45)cc3C(=O)N([C@@H](C)CO)C[C@@H]2C)cc1,inactive
14,C[C@H](CO)N1C[C@H](C)[C@H](CN(C)S(=O)(=O)c2ccc(F)cc2)OCCCC[C@H](C)Oc2ccc(NC(=O)NC3CCCCC3)cc2C1=O,active
15,CN1C(=O)c2cc(NC(=O)Cc3cccs3)ccc2OC[C@H]2O[C@@H](CC(=O)NCCc3ccncc3)CC[C@H]21,inactive
16,CC(C)NC(=O)Nc1ccc2c(c1)C(=O)N([C@H](C)CO)C[C@@H](C)[C@H](CN(C)Cc1ccc(C(=O)O)cc1)O2,inactive
17,C[C@@H]1CCCCO[C@H](CN(C)CC2CCCCC2)[C@H](C)CN([C@@H](C)CO)C(=O)c2cc(NC(=O)C3CCCCC3)ccc2O1,inactive
18,Cc1noc(C)c1NC(=O)N(C)C[C@@H]1OCCCC[C@H](C)Oc2ccc(NC(=O)NC3CCCCC3)cc2C(=O)N([C@@H](C)CO)C[C@@H]1C,inactive
19,C[C@H](CO)N1C[C@H](C)[C@@H](CN(C)C(=O)Nc2cccc3ccccc23)Oc2c(NC(=O)CCCCCC(=O)Nc3ccccc3N)cccc2C1=O,inactive
20,C[C@H]1CN([C@@H](C)CO)C(=O)c2cccc(NC(=O)c3ccc(-c4nccs4)cc3)c2O[C@H]1CN(C)Cc1ccc(C(=O)Nc2ccccc2N)cc1,inactive
21,CS(=O)(=O)CCNCc1ccc(-c2ccc3ncnc(Nc4ccc(OCc5cccc(F)c5)c(Cl)c4)c3c2)o1 [listing 1 of 2 here],active
22,Cc1ccc(S(=O)(=O)Nc2ccc3c(c2)C(=O)N([C@H](C)CO)C[C@H](C)[C@H](CN(C)S(=O)(=O)c2ccc(Cl)cc2)OCCCC[C@H](C)O3)cc1,inactive
